Assay results published in PubChem BioAssay AID651642 (Sanford-Burnham Center for Chemical Genomics, 2012).
Values without a mark were called inactive. Activity calls are given as the source filed them.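 Rule for the calls: active = average half-effect concentration of 10 µM or less in every one of the four cell panels; inactive = the rest.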

Tested on: HL-1
Test: cardiomyocyte survival under oxidative or metabolic stress – cell-based, panel, H9c2 and HL-1, H2O2, 2-deoxyglucose, ATP luminescence, SAR follow-up (AID 651642);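 for Activity: plate controls were H2O2 plus DMSO for no effect and cells kept without H2O2 for full effect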
Conditions: H9c2/HL-1 cardiomyocyte H2O2 oxidative damage, mean of runs; activity: with H2O2, at 0.154 µM; outcome: with H2O2

| Structure (SMILES) | activity | outcome |
| --- | --- | --- |
| COc1ccc2c(c1OC)C(=O)N1c3ccccc3C(=O)N(Cc3c(Cl)cccc3Cl)C21 (configuration not stated) | 2.81% | – |
| COc1cc(-c2cc(C(=O)NCC(=O)Nc3cccc(C(C)=O)c3)c3cc(C)ccc3n2)cc(OC)c1OC | 0.0397% | – |
| CCOC(=O)c1cccc(NC(=O)CNC(=O)c2cc(-c3cc(OC)c(OC)c(OC)c3)nc3c(Cl)cccc23)c1 | -2.82% | – |
| COc1cc(-c2cc(C(=O)NCC(=O)Nc3cccc(C(C)=O)c3)c3ccccc3n2)cc(OC)c1OC | -2.38% (active) | – |
| COc1cc(-c2cc(C(=O)Nc3cccc(C(=O)N(C)C)c3)c3ccccc3n2)cc(OC)c1OC | 0.987% (active) | – |
| CCOC(=O)c1cccc(NC(=O)CNC(=O)c2cc(-c3cc(OC)c(OC)c(OC)c3)nc3ccc(OC)cc23)c1 | -3.33% (active) | – |
| COc1ccc2c(c1OC)C(=O)N1c3ccccc3C(=O)N(Cc3cccc(C)c3)C21 (configuration not stated) | -2.16% | – |
| COc1cc(-c2cc(C(=O)NCC(=O)Nc3cccc(C(C)=O)c3)c3cc(F)ccc3n2)cc(OC)c1OC | -0.68% (active) | – |
| CCOC(=O)c1cccc(NC(=O)c2cc(-c3cc(OC)c(OC)c(OC)c3)nc3ccccc23)c1 | 0.2% (active) | – |
| COc1cccc(CNC(=O)CNC(=O)c2cc(-c3cc(OC)c(OC)c(OC)c3)nc3ccccc23)c1 | -2.04% | – |
| COc1ccc2nc(-c3cc(OC)c(OC)c(OC)c3)cc(C(=O)NCC(=O)Nc3cccc(C(C)=O)c3)c2c1 | -0.983% (active) | – |
| COc1cc(-c2cc(C(=O)Nc3cccc(C(N)=O)c3)c3ccccc3n2)cc(OC)c1OC | -0.415% (active) | – |
| CCOC(=O)c1cccc(NC(=O)CNC(=O)c2cc(-c3cc(OC)c(OC)c(OC)c3)nc3ccc(Br)cc23)c1 | -0.604% (active) | – |
| COc1ccc2nc(-c3cc(OC)c(OC)c(OC)c3)cc(C(=O)Nc3cccc(C(C)=O)c3)c2c1 | – | inactive |
| COc1ccccc1CN1C(=O)c2ccccc2N2C(=O)c3c(ccc(OC)c3OC)C12 (configuration not stated) | 1.25% | – |
| CCOC(=O)c1cccc(NC(=O)c2cc(-c3cc(OC)c(OC)c(OC)c3)nc3ccc(C)cc23)c1 | 4.25% | – |

| Structure (SMILES) | activity | outcome |
| --- | --- | --- |
| COc1ccc2c(c1OC)C(=O)N1c3ccccc3C(=O)N(Cc3cccc(Cl)c3Cl)C21 (configuration not stated) | 4.4% | – |
| CCOC(=O)c1cccc(NC(=O)c2cc(-c3cc(OC)c(OC)c(OC)c3)nc3ccc(Cl)cc23)c1 | -1.55% | – |
| COc1ccc2c(c1OC)C(=O)N1c3ccccc3C(=O)N(Cc3ccccn3)C21 (configuration not stated) | 1.21% | – |
| COc1ccc2c(c1OC)C(=O)N1c3ccccc3C(=O)N(Cc3ccc(C)cc3)C21 (configuration not stated) | 9.89% | – |
| COc1ccc2c(c1OC)C(=O)N1c3ccccc3C(=O)N(Cc3ccccc3C)C21 (configuration not stated) | -0.339% | – |
| COc1cc(-c2cc(C(=O)Nc3cccc(C(=O)N4CCOCC4)c3)c3ccccc3n2)cc(OC)c1OC | -0.415% | – |
| COc1ccc2c(c1OC)C(=O)N1c3ccccc3C(=O)N(Cc3cccc(F)c3)C21 (configuration not stated) | 0.0397% | – |
| CCOC(=O)c1cccc(NC(=O)CNC(=O)c2cc(-c3cc(OC)c(OC)c(OC)c3)nc3ccc(C)cc23)c1 | -1.48% (active) | – |
| COc1ccc2c(c1OC)C(=O)N1c3ccccc3C(=O)N(Cc3ccccc3Br)C21 (configuration not stated) | -0.68% | – |
| COc1cc(-c2cc(C(=O)Nc3cccc(C(C)=O)c3)c3cc(C)ccc3n2)cc(OC)c1OC | 2.4% (active) | – |
| CCOC(=O)c1cccc(NC(=O)c2cc(-c3cc(OC)c(OC)c(OC)c3)nc3c(Cl)cccc23)c1 | 5.38% | – |
| COc1ccc2nc(-c3cc(OC)c(OC)c(OC)c3)cc(C(=O)NCC(=O)Nc3ccc(C(C)=O)cc3)c2c1 | -1.7% (active) | – |
| COc1ccc2c(c1OC)C(=O)N1c3ccccc3C(=O)N(Cc3ccccc3)C21 (configuration not stated) | -5.45% | – |
| COc1cc(-c2cc(C(=O)Nc3cccc(C(C)=O)c3)c3cc(F)ccc3n2)cc(OC)c1OC | -2.5% (active) | – |
| COc1ccc2c(c1OC)C(=O)N1c3ccccc3C(=O)N(Cc3ccc(C)cc3C)C21 (configuration not stated) | -0.945% | – |
| COc1ccc2c(c1OC)C(=O)N1c3ccccc3C(=O)N(Cc3ccccc3F)C21 (configuration not stated) | 4.24% | – |
